Rows were chosen to be rich in hits. Some 8.5% of all compounds tested hit in one or more screens of this group.
FBPA coupling cs: qHTS Assay for Inhibitors of Fructose-1,6-bisphosphate Aldolase from Giardia Lamblia: Coupling assay counterscreen; coupling enzyme system counterscreen, AmpLite Red fluorescence; activity change, negative = inhibition, % at 58.2 µM, hits read low; 290,000 compounds, 0.67% hits; in the data active = activity change below about -30%
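Fluorescence at 525 nm excitation and 598 nm emission measured inhibition of the coupled detection system without aldolase. Compounds (at 57.5 uM final) were preincubated 10 min at room temperature with coupling enzyme reagent before a 20 min substrate/AmpLite Red step.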
NPSR antag: qHTS Assay for Antagonists of the Neuropeptide S Receptor: cAMP Signal Transduction; Q6W5P4; CHO-NPSR cells, cAMP TR-FRET, antagonist mode; Potency, µM (highest dose often 38.3 µM), for the others: at the top dose activity change, negative = inhibition, most hits filed as inhibitors; 220,000 compounds, 1% hits; active = well fitted curve in the direction sought with a large enough effect; inconclusive = small, poorly fitted or top-dose-only effect, or another doubt; inactive = no such curve, though single readings can be large; an effect the other way counts as inactive or inconclusive; note: potency is the fitted concentration of half-maximal effect; nearly all actives have a fitted effect of over 50% in size
GoLoco inh red: qHTS Assay for Inhibitors of RGS12 GoLoco Motif Activity (Red Fluorophore); Guanine nucleotide-binding protein G(i) subunit alpha-1 (Homo sapiens), P63096; Gai1:RGS12 GoLoco peptide FP, rhodamine, 10 min; Potency, µM (titrated, usually from 61.6 µM), inactives show at the highest dose activity, negative = inhibition, usual class: inhibitors; 230,000 compounds, 0.44% hits; AID 880, 2007; active = well fitted inhibition curve with a large enough effect, not every such curve was filed as active; inactive = no such curve, though single readings can be large or run the other way; note: potency is the fitted concentration of half-maximal effect; nearly all actives have a fitted effect of over 30% in size
Target sequence (P63096 whole entry, looked up): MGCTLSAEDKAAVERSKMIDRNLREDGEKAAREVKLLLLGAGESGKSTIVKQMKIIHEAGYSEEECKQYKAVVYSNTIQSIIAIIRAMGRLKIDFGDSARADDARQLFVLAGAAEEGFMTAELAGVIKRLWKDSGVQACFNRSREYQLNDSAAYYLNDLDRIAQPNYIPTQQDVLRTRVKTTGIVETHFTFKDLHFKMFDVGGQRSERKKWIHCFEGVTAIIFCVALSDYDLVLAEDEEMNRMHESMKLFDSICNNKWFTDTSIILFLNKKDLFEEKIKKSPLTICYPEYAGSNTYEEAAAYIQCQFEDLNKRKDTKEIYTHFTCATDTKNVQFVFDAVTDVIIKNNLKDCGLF
Sfp PPTase inh: qHTS Assay for Inhibitors of Bacillus subtilis Sfp phosphopantetheinyl transferase (PPTase); 310,000 compounds, 3.5% hits; 4'-phosphopantetheinyl transferase ffp (Bacillus subtilis), Q9F4F7; Biochemical Sfp PPTase activity, qHTS; Potency, µM, for the others: largest response in the series, negative = inhibition, hits mostly inhibitors; active = well fitted curve in the direction sought with a large enough effect; inconclusive = small, poorly fitted or top-dose-only effect, or another doubt; inactive = no such curve, though single readings can be large; an effect the other way counts as inactive or inconclusive;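 note: the enzyme is Sfp with the accession as filed and its product quenches rhodamine fluorescence; potency is the fitted concentration of half-maximal effect; 0% = enzyme reaction without inhibitor and -100% = no enzyme wells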
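Fluorescence-quenching assay: 15 nM Sfp-PPTase preincubated 15 min at room temperature with compound, then 5 uM rhodamine-CoA and 12.5 uM BHQ-2-labelled YbbR peptide added. Fluorescence (ex 525/em 598 nm) read at start and after 30 min; difference gives rate.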
KDM4E inh: qHTS Assay for Inhibitors of Human Jumonji Domain Containing 2E (JMJD2E). AID 2147, 2009. JMJD2E catalytic domain, FDH-coupled NADH fluorescence (FDH is formaldehyde dehydrogenase). Potency, µM (doses to about 57.1 µM), without a hit: at the highest dose activity change, negative = inhibition, hits mostly inhibitors. Lysine-specific demethylase 4E (Homo sapiens), B2RXH2. 230,000 compounds, 1.6% hits;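 note: potency is the fitted concentration of half-maximal effect; 0% = wells with enzyme and -100% = buffer wells without enzyme; nearly all actives have a fitted effect of over 50% in size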
Target sequence (B2RXH2 1-337 limits assumed): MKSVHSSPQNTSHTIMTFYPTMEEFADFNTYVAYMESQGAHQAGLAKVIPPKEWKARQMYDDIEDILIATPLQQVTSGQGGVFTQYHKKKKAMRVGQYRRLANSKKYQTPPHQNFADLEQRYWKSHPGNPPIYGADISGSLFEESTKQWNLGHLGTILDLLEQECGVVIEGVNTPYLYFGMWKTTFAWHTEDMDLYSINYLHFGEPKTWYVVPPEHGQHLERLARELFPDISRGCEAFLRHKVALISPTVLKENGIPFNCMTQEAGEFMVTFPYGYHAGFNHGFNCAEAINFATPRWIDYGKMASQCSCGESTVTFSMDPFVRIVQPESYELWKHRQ
ALDH1A1 block: qHTS Assay for Inhibitors of Aldehyde Dehydrogenase 1 (ALDH1A1); Aldehyde dehydrogenase 1A1 (Homo sapiens), P00352; 220,000 compounds, 7.3% hits; Purified ALDH1A1, NADH fluorescence, propionaldehyde substrate; Potency, µM (highest dose often 75.3 µM), for inactives: top-dose activity, negative = inhibition, most hits filed as inhibitors; AID 1030, 2008;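 note: potency is the fitted concentration of half-maximal effect; plate controls were no enzyme wells and a reference inhibitor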
* hit, by the source's call; [ ] = another dose, or the depositor's remark. Unless noted, calls come from the whole dose curve; as a rule, active = well fitted inhibition curve with a large enough effect (not every such curve was filed as active); inconclusive = small, poorly fitted or top-dose-only effect, or another doubt; inactive = no such curve, though single readings can be large or run the other way. Unless noted, % is set by controls: 0 for no effect and ±100 for the full control effect.

How did C=CCN1C(=O)C2(C(C(=O)OCC)=C(N)Oc3ccccc32)C2=C1CCCC2=O (stereo unspecified) do in these assays?
FBPA coupling cs: 2.0; NPSR antag: -20.2%[46.1 µM]; GoLoco inh red: -8.5%; Sfp PPTase inh: 6.5%; KDM4E inh: 4.7%; ALDH1A1 block: 3.98µM*

What do the screens show for `CCOC(=O)N1CCN(Cc2ccccc2F)CC1`?
FBPA coupling cs: 2.0; NPSR antag: -11.2%[46.1 µM]; GoLoco inh red: 0.4%; Sfp PPTase inh: 15.3%; KDM4E inh: inconclusive; ALDH1A1 block: 14.1µM*

How did COc1cccc(CN2CCNCC2)c1OC do in these assays?
FBPA coupling cs: 2.7; Sfp PPTase inh: -6.6%

Results for BrC(Br)Br ?
GoLoco inh red: -23.2%; ALDH1A1 block: 0.7%

Results for Cc1c(N=Nc2c(O)n(Cc3ccccc3)c(=O)[nH]c2=O)c(=O)n(-c2ccccc2)n1C ?
FBPA coupling cs: -0.4; NPSR antag: -12.1%; GoLoco inh red: 2.4%; Sfp PPTase inh: 7.2%; KDM4E inh: 7.08µM*; ALDH1A1 block: -4.9%

How did Cc1ccc2nc3sc(=O)sc3nc2c1 do in these assays?
FBPA coupling cs: 1.9; Sfp PPTase inh: inconclusive

Results for O=c1[nH]c(=O)n(CC2CCCO2)c(O)c1/C=C1\C=Nc2ccccc21 (stereo unspecified) ?
FBPA coupling cs: -0.8; NPSR antag: -21.4%; GoLoco inh red: 23.2%; Sfp PPTase inh: -20.2%; KDM4E inh: inconclusive; ALDH1A1 block: 14.1µM*

Results for CCOP(=O)(OCC)C1(O)C(=O)Nc2ccccc21 (stereo unspecified) ?
FBPA coupling cs: 0.7; NPSR antag: 16.9%; GoLoco inh red: 4.1%; Sfp PPTase inh: 10.7%; KDM4E inh: 0.1%; ALDH1A1 block: 8.8%

What do the screens show for `Cc1ccc(CN2CCN(Cc3ccccc3F)CC2)cc1`?
FBPA coupling cs: 0.0; NPSR antag: 2.9%; GoLoco inh red: 0.1%; Sfp PPTase inh: -27.2%; KDM4E inh: 12.6µM*; ALDH1A1 block: inconclusive

Results for CN[C@H](CC(C)C)C(=O)N[C@H]1C(=O)N[C@@H](CC(N)=O)C(=O)N[C@H]2C(=O)N[C@H]3C(=O)N[C@H](C(=O)N[C@H](C(=O)O)c4cc(O)cc(O)c4-c4cc3ccc4O)[C@H](O)c3ccc(c(Cl)c3)Oc3cc2cc(c3O[C@@H]2O[C@H](CO)[C@@H](O)[C@H](O)[C@H]2O[C@H]2C[C@](C)(N)[C@H](O)[C@H](C)O2)Oc2ccc(cc2Cl)[C@H]1O ?
NPSR antag: -5.6%[46.1 µM]; GoLoco inh red: 16.5%; KDM4E inh: -20.9%; ALDH1A1 block: inconclusive

How did Cc1c(C=O)c2ccccc2n1Cc1ccccc1 do in these assays?
FBPA coupling cs: 0.5; Sfp PPTase inh: -1.8%

Results for CN(C)c1ccc(N)cc1 ?
GoLoco inh red: 24.2%; ALDH1A1 block: 14.1µM*

Results for NCCSC(c1ccccc1)c1ccccc1 ?
GoLoco inh red: 0.0%[14.2 µM]; ALDH1A1 block: -11.9%[13.5 µM]

What do the screens show for `CCC1(CCCC(=O)c2ccc(F)cc2)C(=O)NC(=S)NC1=O`?
FBPA coupling cs: 3.2; NPSR antag: -12.5%; GoLoco inh red: 2µM*; Sfp PPTase inh: -7.9%; KDM4E inh: 0.0%; ALDH1A1 block: 3.4%

How did Cc1cc(C=C2C(=O)N(C)C(=S)N(C)C2=O)c(C)n1-c1cccnc1 do in these assays?
FBPA coupling cs: 4.0; NPSR antag: -46.2%; GoLoco inh red: 128.1%; Sfp PPTase inh: -2.5%; KDM4E inh: -3.2%; ALDH1A1 block: 11.2µM*

What do the screens show for `O[C@@H]1[C@@H]2O[P@@](O)(=S)OC[C@H]2O[C@H]1n1cnc2cc(Cl)c(Cl)cc21`?
FBPA coupling cs: 11.6; Sfp PPTase inh: 0.5%

What do the screens show for `Nc1ncnc2c1ncn2[C@@H]1O[C@H](COP(=O)(O)OP(=O)(O)CP(=O)(O)O)[C@@H](O)[C@H]1O`?
GoLoco inh red: 0.7%; Sfp PPTase inh: 1.3%; ALDH1A1 block: inconclusive

How did CCOC(=O)C1CCN(/C=C2\C(=O)NC(=S)N(CC)C2=O)CC1 do in these assays?
FBPA coupling cs: 2.9; NPSR antag: 34.4%; GoLoco inh red: 237.0%; Sfp PPTase inh: 79.4µM*; KDM4E inh: 0.2%; ALDH1A1 block: -6.1%

How did O=C1NC(=O)N(c2ccccc2)C(=O)/C1=C\c1ccc([N+](=O)[O-])o1 do in these assays?
FBPA coupling cs: -5.6; NPSR antag: 11.5%; GoLoco inh red: 70.5%; Sfp PPTase inh: 17.8µM*; KDM4E inh: inconclusive; ALDH1A1 block: inconclusive

Results for O=C1NC(=O)N(c2ccc3c(c2)OCO3)C(=O)/C1=C\c1ccc(N2CCCCC2)o1 ?
FBPA coupling cs: 0.8; NPSR antag: -23.5%; GoLoco inh red: 123.4%; Sfp PPTase inh: -6.4%; KDM4E inh: -22.9%; ALDH1A1 block: inconclusive

Results for C[N+](C)(C)CCCl ?
FBPA coupling cs: 1.8; Sfp PPTase inh: 11.7%

How did O=c1[nH]c(=O)n(-c2ccc(F)cc2)c(O)c1/C=C1\C=Nc2ccccc21 do in these assays?
FBPA coupling cs: -1.5; Sfp PPTase inh: -1.0%

What do the screens show for `C=CCN1C(=O)NC(=O)/C(=C/c2cccn2C)C1=O`?
FBPA coupling cs: -1.1; NPSR antag: -10.6%[46.1 µM]; GoLoco inh red: 2.1%; Sfp PPTase inh: -28.3%; KDM4E inh: 5.5%; ALDH1A1 block: 4.1%

Results for COc1ccc(OC)c(N2C(=O)NC(=O)/C(=C\c3ccc([N+](=O)[O-])s3)C2=O)c1 ?
FBPA coupling cs: -20.4; NPSR antag: -23.3%; GoLoco inh red: 193.1%; Sfp PPTase inh: 22.4µM*; KDM4E inh: 22.4µM*; ALDH1A1 block: 25.1µM*

Results for CCOC(=O)c1ccc(NC(=O)C2C3C=CC(O3)C2C(=O)O)cc1 (stereo unspecified) ?
FBPA coupling cs: 3.6; NPSR antag: -12.3%[46.1 µM]; GoLoco inh red: -5.8%; Sfp PPTase inh: 1.0%; KDM4E inh: -7.0%; ALDH1A1 block: 10µM*

Results for Cn1cnc([N+](=O)[O-])c1Sc1ccc([N+](=O)[O-])cc1 ?
FBPA coupling cs: 0.1; NPSR antag: -29.9%; GoLoco inh red: -14.0%; Sfp PPTase inh: 56.2µM*; KDM4E inh: -0.2%; ALDH1A1 block: 7.94µM*
